Screens from PubChem BioAssay.
Myeloid diff MLP: myeloid differentiation induction; 1% of 360,000 active; calls only at 10 µM; ER-HoxA9 myeloid progenitors, lysozyme-GFP differentiation, flow cytometry; AID 624256;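 active means normalized GFP-positive differentiation at or above the plate's own cutoff, the solvent-only control mean plus 3 SD; inconclusive means no clear call, values can overlap the other calls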;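 further: cells exposed to compound for four days before flow analysis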
FAS TE block: blocks the thioesterase domain of human fatty acid synthase | recombinant FAS-TE, OMFH fluorogenic substrate, fluorescence endpoint | P49327 | inhibition, % at 15 µM | 0.67% of 360,000 active;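 active means compounds whose normalised, plate-corrected inhibition of enzyme fluorescence in the single-dose primary screen is 50% or more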;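 further: 0% = DMSO with enzyme and 100% = substrate without enzyme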
GRIN3A LBD mod: NR3A (human) ligand-binding domain modulation. 2.5% of 340,000 active. Tm shift relative to glycine control, % at 25 µM. NR3A LBD differential scanning fluorimetry, Tm shift; 0% = protein alone, 100% = glycine-bound protein;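 active means melting temperature shift of at least 10% of the positive control shift, at one fixed dose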
MPTP block: inhibitors of mitochondrial permeability transition pore; isolated mouse mitochondria, Ca2+ swelling absorbance, 30 min; inhibition, % at 10 µM; 1.4% of 360,000 active; AID 602449;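 active means inhibition of 50% or more, scaled per plate between neutral and stimulator controls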;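 further: 0% = DMSO wells given calcium and 100% = 1 mM EGTA wells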
rCAG binder: r(CAG) repeat RNA binding. TO-PRO-1 dye displacement fluorescence. inhibition, % at 3 µM. 1.3% of 370,000 active. AID 651821;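 active means inhibition above the plate cutoff, the mean of all test compounds on that plate plus 3 SD, cut at about 35% in these data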;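 further: 0% = DMSO alone and 100% = 100 µM mitoxantrone as full dye displacement; higher means more dye released from RNA so lower well fluorescence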
The depositor's hits bear a star; i = inactive; u = inconclusive; x = no result shown; + = active, no number. Rows were chosen to be rich in hits. Some 5.7% of all compounds tested hit in one or more screens of this group.

SMILES	Myeloid diff MLP	FAS TE block	GRIN3A LBD mod	MPTP block	rCAG binder
O=C(Nc1ccc2c(c1)OCCO2)c1ccc(Cl)c(S(=O)(=O)N2CCOCC2)c1	i	6	0	0	-1
CC(OC(=O)/C=C/c1ccco1)C(=O)Nc1cccc([N+](=O)[O-])c1 (stereo not given)	i	38	-1	1	6
O=C(Cn1c(C(F)(F)F)nc2ccccc21)N=Nc1c(O)[nH]c2ccc(Br)cc12	i	13	10*	21	2
O=S(=O)(c1ccccc1)N(c1ccccc1)S(=O)(=O)c1ccccc1	i	27	11*	0	1
CCOC(=O)c1cc2sccc2n1CC(=O)N1c2ccccc2CC1C (stereo not given)	i	-2	12*	1	-3
Cc1ccc(N2C(=O)C3C(C2=O)N2C(c4cccs4)C4C(=O)N(c5ccc(C)cc5)C(=O)C4N2C3c2cccs2)cc1 (stereo not given)	i	84*	4	1	26
Cc1nc2ccc(NC(=O)c3ccc(F)cc3F)cc2c(=O)[nH]1	x	x	x	x	1
COc1ccc(CNS(=O)(=O)c2ccc(Br)s2)cc1	i	4	1	0	0
Cc1cc(C)c(S(=O)(=O)/N=C2/C=C(Sc3ncn[nH]3)C(=O)c3ccccc32)cc1C	i	4	-28	15	56*
COc1ccc(OC)c(NC(=O)Cc2csc(NC(=O)Nc3ccccc3OC)n2)c1	i	10	2	0	11
O=C(Cn1ncc2c(=O)oc3ccccc3c21)N1CCCN(Cc2ccccc2F)C1	+	14	0	-2	0
N#CCC(CNc1ncc(C(F)(F)F)cc1Cl)OC(=O)c1ccc(Cl)cc1Cl (stereo not given)	i	45	14*	4	-4
CC(=O)c1cccc(NC(=O)/C=C/c2ccc([N+](=O)[O-])s2)c1	x	0	10*	4	4
CCCc1nnc(NS(=O)(=O)c2ccc(OC)cc2)s1	i	-6	10*	-3	5
CN(C(=O)c1cccc(NC(=O)Cc2ccc([N+](=O)[O-])cc2)c1)C1CCCCC1	i	32	-12	4	0
CCCCCCN1C[C@H](O)[C@@H](n2cc(C3CC3)nn2)C[C@@H]1c1ccc(OC)cc1	+	8	x	-3	5
Cc1oc(-c2ccccc2F)nc1CS(=O)(=O)CC(=O)NCCCN1CC(C)CC(C)C1 (stereo not given)	i	-4	1	-1	2
CSc1ccccc1OCc1cc(C(=O)N(C)Cc2nonc2C)no1	i	16	13*	1	-5
COc1cc(C(C)n2nnc3ccccc32)ccc1O (stereo not given)	i	-4	x	-1	1
COc1ccc(NC(=O)Cn2nnc(-c3ccccc3NC(=O)c3cccs3)n2)cc1	i	10	10*	1	9
Cc1cc2nc(-c3ccccc3O)[nH]c2cc1C	i	-15	27*	3	7
Oc1c(-c2cc(-c3ccco3)[nH]n2)ccc2ccccc12	i	17	21*	12	28
Cc1cc(C(=O)OCC(=O)c2cccs2)ccc1[N+](=O)[O-]	i	31	0	-1	2
COC(=O)C1=C(C)N(C)C(=NCC2CC2)NC1c1cccc(C(F)(F)F)c1 (stereo not given)	x	x	x	x	7
C=CCN1C(=O)[C@H](CC(=O)NCCCCc2ccccc2)[C@@]2(C(=O)OCC)CCCC=C12	x	x	x	x	1
SMILES	Myeloid diff MLP	FAS TE block	GRIN3A LBD mod	MPTP block	rCAG binder
CCCCNC(=O)C[C@H]1C[C@@]2(C(=O)OC)C(=C[C@H](C(C)(C)C)O[C@@H]2C)N(Cc2ccccc2)C1=O	x	x	x	x	-2
O=C(Nc1cccc(F)c1)C1CCN(C(=O)c2ccc(Cl)cc2)CC1	i	8	12*	0	0
CC1(C)CC(c2nc(-c3ccc(Br)cc3)cs2)CCS1 (stereo not given)	i	37	2	1	9
C=CCc1cccc2ccc(=O)oc12	+	-9	-3	0	1
COc1ccc(/C=C2/SC(=O)N(CC(O)Cn3c4ccccc4c4ccccc43)C2=O)cc1 (stereo not given)	i	34	13*	-3	15
Cc1cc2c(nc1C)CCCN2S(=O)(=O)c1c(C)noc1C	x	x	x	x	8
O=C1COc2ccc(-c3csc(=Nc4ccc(OC(F)F)cc4)n3CC3CCCO3)cc2N1 (stereo not given)	i	19	-10	24	-1
O=C(O)c1ccc(-c2cccc(-c3nn4c(=O)cc(N5CCNCC5)nc4s3)c2)cc1	i	-4	x	-2	6
O=C(Nc1ccc(F)cc1)OC1CC2CC1[C@H]1CCCCN1[C@H]2Cc1ccccc1 (stereo not given in full)	x	x	x	x	9
Cc1cc(C(=O)C(C)OC(=O)c2ccc(NC(=O)CC#N)cc2)c(C)n1-c1ccccc1 (stereo not given)	+	15	2	0	18
C=CCNC(=S)N/N=C/c1ccc(-c2cccc([N+](=O)[O-])c2)o1	i	6	-3	4	10
O=C(CSc1nc2ccccc2o1)N1c2ccccc2Sc2ccc(C(F)(F)F)cc21	i	37	12*	5	6
COc1ccc(C2=Nn3c(nnc3C3CCCCC3)SC2)cc1OC	+	3	1	1	-4
CC(=O)Nc1sc(N/N=C/c2ccc(C)cc2)nc1-c1ccc(C)cc1	i	-2	1	-1	7
Cc1ccc(S(=O)(=O)NN2CCCCCC2)cc1	i	-8	x	2	1
COc1cccc(/C=N/NC(=O)c2ccc(OCc3cccc(Br)c3)cc2)c1	i	15	29*	28	5
COc1ccc(S(=O)(=O)N2CCCCC2)cc1NC(=O)CCC(=O)N1CCC(c2ccccc2)=N1	i	19	4	-1	3
Cc1ccnc(N/C=C(\C#N)c2nc(-c3cccc(Br)c3)cs2)c1	+	-129	-25	3	-6
CC(C)(C)c1cc(C(=S)N2CCN(CCO)CC2)cc(C(C)(C)C)c1O	i	-6	11*	-1	-3
COc1cccc(NC(=O)CN(C)C(=O)c2cc(-c3cccc(Br)c3)nc3ccccc23)c1	i	28	18*	1	10
CC1(C)Nc2ccccc2N(CCC(=O)N2CCOCC2)C1=O	i	-2	13*	-4	-2
COc1ccc(C2C=C(c3ccc(Br)cc3)Nc3nc(N4C(=O)CCC4=O)nn32)cc1 (stereo not given)	i	10	13*	1	-2
C=CCn1c(SCc2ccc(C(=O)O)cc2)nc2sc(C)c(C)c2c1=O	i	2	-5	2	29
Cc1ccc(NC(=O)Nc2sc(=S)n(C)c2C)cc1	i	4	12*	0	x
Cc1ccccc1-c1nnc(SCC(=O)Nc2cccnc2Cl)o1	i	1	0	-2	1
O=C(Cc1nc(=O)c2ccccc2s1)Nc1ccccc1	i	-5	18*	14	7
CC(=O)Nc1cccc(C(=O)N/N=C/c2c[nH]c3ccccc23)c1	i	-9	30*	-2	2
COC(=O)C1CN(Cc2ccccc2)CCS(=O)(=O)N1Cc1cn(Cc2ccc(F)cc2)nn1 (stereo not given)	x	x	x	x	0
O=C(/C=C/c1ccccc1[N+](=O)[O-])NCCc1ccc(F)cc1	i	13	1	3	0
O=S(=O)(c1cccs1)N1CCCc2nc(-c3ccc(F)cc3)ccc21	x	x	x	x	4
